Results published in PubChem BioAssay AID588774 (The Scripps Research Institute Molecular Screening Center, 2011).
The source made the active and inactive calls.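 How the source made its calls: active means target enzyme inhibited at least 50% at a set dose, and selective over every off-target enzyme by a set factor; inactive means weaker inhibition or too little selectivity.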

How the values were obtained:
[1] = competitive ABPP of pPAFAH versus proteome hydrolases – biochemical, gel-based, FP-Rh fluorescence, complex proteome, SAR compounds, selectivity assay for pPAFAH inhibitor project, SAR follow-up (AID 588774); settings: MW 30 kDa, anti-targets inhibited, at 10 µM;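 on inhibition: 0% = DMSO-only band intensity and 100% = blank gel background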
MW 30 kDa = test: as above; settings: at 10 µM, stronger effect = higher value

| Structure (SMILES) | anti-target count [1] | inhibition (MW 30 kDa) |
| --- | --- | --- |
| Cc1cc(N2CCN(C(=O)Oc3ccc(C4CCCCC4)cc3)CC2)c2ccccc2n1 | 0 | 0% (inactive) |
| O=C(N1CCOCC1)n1oc2cc(Cl)ccc2c1=O | 6 | 78% (inactive) |
| Cc1cc(N2CCN(C(=O)Oc3ccc(-c4ccc(Br)cc4)cc3)CC2)c2ccccc2n1 | 0 | 0% (inactive) |
| O=C(Oc1noc2cc(Cl)ccc12)N1CCCCC1 | 2 | 100% (inactive) |
| Cc1cc(N2CCN(C(=O)n3ncc(-c4ccc(OC(F)(F)F)cc4)n3)CC2)c2ccccc2n1 | 9 | 100% (inactive) |
| Cc1cc(N2CCN(C(=O)Oc3noc4cc(Cl)ccc34)CC2)c2ccccc2n1 | 4 | 0% (inactive) |
| Cc1cc(N2CCN(C(=O)n3ncc(-c4ccccc4)n3)CC2)c2ccccc2n1 | 9 | 88% (inactive) |
| COc1ccc(-c2cnn(C(=O)N3CCN(c4cc(C)nc5ccccc45)CC3)n2)cc1 | 8 | 79% (inactive) |
| Cc1cc(N2CCN(C(=O)n3oc4cc(Cl)ccc4c3=O)CC2)c2ccccc2n1 | 3 | 39% (inactive) |
| Cc1cc(N2CCN(C(=O)Oc3ccc(C4CCCC4)cc3)CC2)c2ccccc2n1 | 0 | 0% (inactive) |
| O=C(Oc1noc2cc(Cl)ccc12)N1CCOCC1 | 3 | 97% (inactive) |
| Cc1cc(N2CCN(C(=O)Oc3ccc(C(F)(F)F)cc3)CC2)c2ccccc2n1 | 1 | 0% (inactive) |
| Cc1cc(N2CCN(C(=O)n3ncc(-c4ccc([N+](=O)[O-])cc4)n3)CC2)c2ccccc2n1 | 9 | 91% (inactive) |
| Cc1cc(N2CCN(C(=O)Oc3ccc(-c4ccccc4)cc3)CC2)c2ccccc2n1 | 0 | 0% (inactive) |
| Cc1cc(N2CCN(C(=O)Oc3ccc(-n4cccc4)cc3)CC2)c2ccccc2n1 | 0 | 0% (inactive) |
| Cc1cc(N2CCN(C(=O)Oc3ccc([N+](=O)[O-])cc3)CC2)c2ccccc2n1 | 2 | 0% (inactive) |
| Cc1cc(N2CCN(C(=O)n3ncc(-c4ccc(Cl)c(Cl)c4)n3)CC2)c2ccccc2n1 | 8 | 93% (inactive) |
